Test results from PubChem BioAssay (NCI).
Compounds without any hit were thinned out: in the full panel of roughly 83,000, 20% have a hit.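 Growth was measured after 48 h exposure to one concentration of compound in 96-well plates. Values under 10 count as active.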 Active and inactive are the calls of the source.

Assays:
Test in all cases: NCI-60 one-dose screen, 48 h (100 = growth as untreated, 0 = no growth, -100 = all killed)
Details in all cases: 10 µM unless noted
NCI-H23 lung = tested on: NCI-H23 lung
NCI-H226 lung = tested on: NCI-H226 lung
NCI-H322M lung = tested on: NCI-H322M lung
HOP-62 NSCLC = tested on: HOP-62 NSCLC
NCI-H460 lung = tested on: NCI-H460 lung
NCI-H522 lung = tested on: NCI-H522 lung
A549/ATCC NSCLC = tested on: A549/ATCC NSCLC
786-0 renal = tested on: 786-0 renal
COLO 205 colon = tested on: COLO 205 colon
DU-145 prostate = tested on: DU-145 prostate
K-562 leukemia = tested on: K-562 leukemia
MALME-3M melanoma = tested on: MALME-3M melanoma
MDA-MB-231 breast = tested on: MDA-MB-231 breast
RXF 393 renal = tested on: RXF 393 renal
SF-268 CNS = tested on: SF-268 CNS
SF-295 CNS = tested on: SF-295 CNS
SF-539 CNS = tested on: SF-539 CNS
UACC-257 melanoma = tested on: UACC-257 melanoma
M14 melanoma = tested on: M14 melanoma

Measured: growth

Clc1nc2ccccc2nc1-c1nnc(C2CCCCC2)o1
inactive: NCI-H23 lung 86.3% | NCI-H226 lung 84.7% | NCI-H322M lung 97.8% | HOP-62 NSCLC 106% | NCI-H460 lung 97.5% | NCI-H522 lung 99% | A549/ATCC NSCLC 98.4% | 786-0 renal 106% | COLO 205 colon 110% | DU-145 prostate 91.3% | K-562 leukemia 80.9% | MALME-3M melanoma 95.2% | MDA-MB-231 breast 105% | RXF 393 renal 87.6% | SF-268 CNS 101% | SF-295 CNS 106% | SF-539 CNS 97.7% | UACC-257 melanoma 96.7% | M14 melanoma 94.3%

CC(=O)N1N=C(c2cccc(-n3cccc3)c2)CC1c1cccc(F)c1 (stereo not given)
inactive: NCI-H23 lung 82.1% | NCI-H226 lung 94.5% | NCI-H322M lung 90.3% | HOP-62 NSCLC 109% | NCI-H460 lung 107% | NCI-H522 lung 94.8% | A549/ATCC NSCLC 95.2% | 786-0 renal 102% | COLO 205 colon 104% | DU-145 prostate 114% | K-562 leukemia 99.9% | MALME-3M melanoma 88.3% | MDA-MB-231 breast 94.8% | RXF 393 renal 86.1% | SF-268 CNS 113% | SF-295 CNS 107% | SF-539 CNS 101% | UACC-257 melanoma 104% | M14 melanoma 97.6%

CCOC(=O)c1c(Nc2ccccc2)nn2c(-c3cccs3)ccnc12
active: RXF 393 renal -6.08%
inactive: NCI-H23 lung 92.7% | NCI-H226 lung 89% | NCI-H322M lung 94.4% | HOP-62 NSCLC 93.8% | NCI-H460 lung 92.3% | NCI-H522 lung 82.1% | A549/ATCC NSCLC 95.2% | 786-0 renal 71% | COLO 205 colon 92.7% | DU-145 prostate 84.7% | K-562 leukemia 59% | MALME-3M melanoma 88.7% | MDA-MB-231 breast 81.3% | SF-268 CNS 91.4% | SF-295 CNS 84.1% | SF-539 CNS 84.1% | UACC-257 melanoma 108% | M14 melanoma 91.6%

O=S(=O)(Nc1ccc(I)cc1Cl)c1ccc(-c2cnc(C3CC3)o2)cc1
inactive: NCI-H23 lung 45.4% | NCI-H226 lung 62.5% | NCI-H322M lung 64.8% | HOP-62 NSCLC 52.7% | NCI-H460 lung 28.8% | NCI-H522 lung 34% | A549/ATCC NSCLC 54.6% | 786-0 renal 40.4% | COLO 205 colon 50.2% | DU-145 prostate 50.2% | K-562 leukemia 19.8% | MALME-3M melanoma 47.3% | MDA-MB-231 breast 57.5% | SF-268 CNS 58.9% | SF-539 CNS 21.4% | UACC-257 melanoma 58.5% | M14 melanoma 29.6%
active: RXF 393 renal -4.05% | SF-295 CNS 2.33%

CCC(NC(c1cc2cccc3ccc4cccc1c4c32)c1nnnn1C(C)(C)C)C1CCCCC1 (stereo not given)
inactive: NCI-H23 lung 46.6% | NCI-H226 lung 75% | NCI-H322M lung 79.3% | HOP-62 NSCLC 69.7% | NCI-H460 lung 31.2% | NCI-H522 lung 60.1% | A549/ATCC NSCLC 69.7% | 786-0 renal 67.3% | COLO 205 colon 78.6% | DU-145 prostate 69.7% | K-562 leukemia 35.2% | MALME-3M melanoma 83.5% | MDA-MB-231 breast 55.9% | RXF 393 renal 69.8% | SF-268 CNS 74.6% | SF-295 CNS 63.5% | SF-539 CNS 63.2% | UACC-257 melanoma 38.6% | M14 melanoma 80.5%

Cc1ccc(S(=O)(=O)NCCNc2nc(Nc3ccc(N4CCN(C)CC4)cc3)nc3ccsc23)cc1
inactive: NCI-H23 lung 100% | NCI-H226 lung 104% | NCI-H322M lung 110% | HOP-62 NSCLC 112% | NCI-H460 lung 96.4% | NCI-H522 lung 109% | A549/ATCC NSCLC 93.8% | 786-0 renal 91.3% | COLO 205 colon 113% | DU-145 prostate 102% | MALME-3M melanoma 117% | MDA-MB-231 breast 109% | RXF 393 renal 70% | SF-268 CNS 74.9% | SF-295 CNS 98.2% | SF-539 CNS 94.9% | UACC-257 melanoma 107% | M14 melanoma 106%
active: K-562 leukemia 0.196%

O=C1/C(=C/C=C/c2ccco2)SC(=S)N1C1CCCCC1
inactive: NCI-H23 lung 91.3% | NCI-H226 lung 105% | NCI-H322M lung 97.4% | HOP-62 NSCLC 102% | NCI-H460 lung 95.7% | NCI-H522 lung 75.9% | A549/ATCC NSCLC 86.8% | 786-0 renal 106% | COLO 205 colon 72.9% | DU-145 prostate 95% | K-562 leukemia 83.5% | MALME-3M melanoma 83.6% | MDA-MB-231 breast 74% | RXF 393 renal 47.7% | SF-268 CNS 109% | SF-295 CNS 97.6% | SF-539 CNS 94.8% | UACC-257 melanoma 67.7% | M14 melanoma 93.8%

COc1ccc(CCN2C(=O)CSC2=S)cc1
inactive: NCI-H23 lung 103% | NCI-H226 lung 115% | NCI-H322M lung 99.4% | HOP-62 NSCLC 104% | NCI-H460 lung 103% | NCI-H522 lung 69.3% | A549/ATCC NSCLC 102% | 786-0 renal 87.3% | COLO 205 colon 117% | DU-145 prostate 41% | K-562 leukemia 51.4% | MALME-3M melanoma 98% | MDA-MB-231 breast 79.6% | RXF 393 renal 89.7% | SF-268 CNS 100% | SF-295 CNS 97.6% | SF-539 CNS 84.7% | UACC-257 melanoma 98.9% | M14 melanoma 101%

NS(=O)(=O)c1ccc(Nc2cc(-c3ccccc3)nc(SCC(=O)c3ccccc3)n2)cc1
inactive: NCI-H23 lung 92.5% | NCI-H226 lung 92.8% | NCI-H322M lung 90.4% | HOP-62 NSCLC 106% | NCI-H460 lung 103% | NCI-H522 lung 98.6% | A549/ATCC NSCLC 98.8% | 786-0 renal 96.9% | COLO 205 colon 116% | DU-145 prostate 103% | K-562 leukemia 98.1% | MALME-3M melanoma 93% | MDA-MB-231 breast 92.9% | RXF 393 renal 94.9% | SF-268 CNS 97.1% | SF-295 CNS 99.6% | SF-539 CNS 101% | UACC-257 melanoma 99% | M14 melanoma 98.4%

O=C1C(c2ccccc2)=C(N2CCc3ccccc32)OC1(Cl)Cl
inactive: NCI-H23 lung 60.1% | NCI-H226 lung 89.2% | NCI-H322M lung 86.3% | HOP-62 NSCLC 98.1% | NCI-H460 lung 88.2% | NCI-H522 lung 75.3% | A549/ATCC NSCLC 85% | 786-0 renal 60.1% | DU-145 prostate 69.4% | MDA-MB-231 breast 82% | RXF 393 renal 33.3% | SF-268 CNS 83.1% | SF-295 CNS 83.6% | SF-539 CNS 75.8% | UACC-257 melanoma 91.4% | M14 melanoma 62.2%
active: COLO 205 colon -8.41% | K-562 leukemia 8.28% | MALME-3M melanoma -27.3%

O=C1CCCC2=C1C(c1c[nH]c3ccc(Br)cc13)Cc1cc(Br)ccc1N2 (stereo not given)
inactive: NCI-H23 lung 45.8% | NCI-H226 lung 68.8% | NCI-H322M lung 54.2% | HOP-62 NSCLC 41.2% | NCI-H460 lung 17.3% | NCI-H522 lung 12.8% | A549/ATCC NSCLC 43.7% | 786-0 renal 41.2% | COLO 205 colon 42.5% | DU-145 prostate 57.6% | K-562 leukemia 19.8% | MALME-3M melanoma 49.3% | MDA-MB-231 breast 40% | RXF 393 renal 50.1% | SF-268 CNS 51.8% | SF-539 CNS 28.6% | UACC-257 melanoma 80% | M14 melanoma 13.1%
active: SF-295 CNS -9.43%

CN(C)CCCOc1ccc2c(c1)CN(C(=O)c1cc(C(=O)N3Cc4cccc(F)c4C3)ccc1O)C2
inactive: NCI-H23 lung 102% | NCI-H226 lung 97.2% | NCI-H322M lung 105% | HOP-62 NSCLC 120% | NCI-H460 lung 105% | NCI-H522 lung 97.7% | A549/ATCC NSCLC 101% | 786-0 renal 108% | COLO 205 colon 109% | DU-145 prostate 94.9% | K-562 leukemia 88.8% | MALME-3M melanoma 103% | MDA-MB-231 breast 103% | RXF 393 renal 93.3% | SF-268 CNS 100% | SF-295 CNS 100% | SF-539 CNS 91% | UACC-257 melanoma 108% | M14 melanoma 106%

CN1CCC(n2cc(Nc3ncc4c(=O)n(-c5c(Cl)cccc5Cl)cc(Br)c4n3)cn2)CC1
inactive: NCI-H226 lung 33.9% | NCI-H322M lung 41.9% | HOP-62 NSCLC 28% | A549/ATCC NSCLC 36.2% | 786-0 renal 20.5% | COLO 205 colon 22.5% | DU-145 prostate 23.1% | MALME-3M melanoma 69.5% | MDA-MB-231 breast 22% | SF-268 CNS 39.7% | SF-295 CNS 42.4% | UACC-257 melanoma 82.1% | M14 melanoma 35%
active: NCI-H23 lung 8.53% | NCI-H460 lung 1.23% | NCI-H522 lung -8.22% | K-562 leukemia 6.48% | RXF 393 renal -58.3% | SF-539 CNS 5.25%

O=C(Nc1nc2ccc([N+](=O)[O-])cc2s1)Nc1ccccc1Br
active: NCI-H23 lung 9.86%
inactive: NCI-H226 lung 38.4% | NCI-H322M lung 27.6% | HOP-62 NSCLC 91.2% | NCI-H460 lung 27.4% | NCI-H522 lung 26.5% | A549/ATCC NSCLC 49.4% | 786-0 renal 70% | COLO 205 colon 55.3% | DU-145 prostate 46.5% | K-562 leukemia 20.7% | MALME-3M melanoma 14.6% | MDA-MB-231 breast 72.7% | RXF 393 renal 62.2% | SF-268 CNS 38.3% | SF-295 CNS 38.1% | SF-539 CNS 39.9% | UACC-257 melanoma 30.4% | M14 melanoma 54.5%

N/C(=N\C(N)=N\c1nc2ccccc2s1)c1ccncc1Cl
inactive: NCI-H23 lung 33.9% | NCI-H226 lung 67.8% | NCI-H322M lung 80.6% | HOP-62 NSCLC 51.6% | NCI-H460 lung 23.4% | NCI-H522 lung 18.4% | A549/ATCC NSCLC 71% | 786-0 renal 42.7% | COLO 205 colon 50.4% | DU-145 prostate 45.7% | K-562 leukemia 17.1% | MALME-3M melanoma 45.7% | MDA-MB-231 breast 45% | SF-268 CNS 52.6% | UACC-257 melanoma 79.7% | M14 melanoma 32.4%
active: RXF 393 renal 8.87% | SF-295 CNS -22.2% | SF-539 CNS 7.8%
